The values that follow come from PubChem BioAssay.

Results with a measured potency or affinity are listed apart. Records with an inconclusive call do not appear. Calls of active or inactive are those of the source. The rule behind the calls is not given here.

The nature of the assay: IGROV1 cell killing – plate reader, dry powder samples, PAX8 inhibitor project, dose response (AID 743043).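 Note: more negative means fewer viable cells or more cytotoxicity.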 To be noted: IGROV1 ovarian cancer cell cytotoxicity; series mostly up to 35 µM.
On to `C[C@@H]1CCCCO[C@H](CN(C)S(=O)(=O)c2ccc(Cl)cc2)[C@@H](C)CN([C@@H](C)CO)C(=O)c2cc(NC(=O)CCC(F)(F)F)ccc2O1`, for which the result was inactive.

Take `Cc1ccc(S(=O)(=O)Nc2ccc3c(c2)C(=O)N([C@@H](C)CO)C[C@@H](C)[C@H](CN(C)Cc2ccc(Cl)c(Cl)c2)OCCCC[C@@H](C)O3)cc1`: the compound was called inactive.

For the compound `CN1c2ccc(-c3ccc(C#N)cc3)cc2[C@@H]2[C@@H](CCN2C(=O)NC2CCCCC2)[C@@H]1CO`, the outcome was inactive.

Consider `C[C@H]1CCCCO[C@H](CN(C)C(=O)Nc2ccc(C(F)(F)F)cc2)[C@@H](C)CN([C@@H](C)CO)C(=O)c2cc(NC(=O)c3ccncc3)ccc2O1`, for which the call was inactive.

`COc1ccccc1S(=O)(=O)N(C)C[C@@H]1Oc2cc(C#CCC3CCCC3)ccc2S(=O)(=O)N([C@@H](C)CO)C[C@@H]1C`: the compound was called inactive.

For the compound `C[C@@H]1CN([C@H](C)CO)C(=O)c2cc(NC(=O)Nc3ccc(F)cc3)ccc2O[C@@H](C)CCCCO[C@H]1CN(C)C(=O)Nc1ccc(F)cc1`, the compound was classed as inactive.

For `Cc1ccc(S(=O)(=O)N(C)C[C@H]2Oc3ccc(NC(=O)Nc4ccc(C(F)(F)F)cc4)cc3CC(=O)N([C@H](C)CO)C[C@@H]2C)cc1`, the compound was called inactive.

`CCCN(C)C[C@H]1OCCCC[C@@H](C)Oc2ccc(NC(=O)c3ccccc3)cc2C(=O)N([C@H](C)CO)C[C@H]1C`: the outcome was inactive.

In the case of `C[C@@H]1CN([C@H](C)CO)S(=O)(=O)c2ccc(C#Cc3ccncc3)cc2O[C@H]1CN(C)C(=O)Nc1ccc2c(c1)OCO2`, the compound was classed as inactive.

Turning to `C[C@@H]1CN([C@H](C)CO)C(=O)c2cc(NC(=O)Nc3ccc(C(F)(F)F)cc3)ccc2O[C@@H](C)CCCCO[C@H]1CN(C)Cc1ccc(Cl)c(Cl)c1`, the call was inactive.

As to `C[C@H](CO)N1C[C@H](C)[C@H](CN(C)C(=O)NC2CCCCC2)OCCCC[C@H](C)Oc2ccc(NC(=O)Nc3ccc(C(F)(F)F)cc3)cc2C1=O`, the outcome was inactive.

For `C[C@@H]1CN([C@H](C)CO)C(=O)Cc2cc(NC(=O)Nc3ccc(F)cc3)ccc2O[C@@H]1CN(C)Cc1ccc(Cl)c(Cl)c1`, the result was inactive.

As for `C[C@@H]1CN([C@@H](C)CO)C(=O)c2ccccc2-c2ccccc2CO[C@H]1CN(C)Cc1ccccc1C(F)(F)F`, the compound was called inactive.

As to `Cc1ccc(S(=O)(=O)Nc2ccc3c(c2)C(=O)N([C@@H](C)CO)C[C@H](C)[C@@H](CN(C)C(=O)Nc2ccc(C(F)(F)F)cc2)OCCCC[C@H](C)O3)cc1`, the outcome was inactive.

Regarding `Cc1ccc(S(=O)(=O)N(C)C[C@@H]2Oc3c(NC(=O)c4ccc(-c5nccs5)cc4)cccc3C(=O)N([C@@H](C)CO)C[C@@H]2C)cc1`, the compound was classed as inactive.

With `C[C@@H]1CN([C@H](C)CO)C(=O)Cc2cc(NC(=O)Cc3ccccc3)ccc2O[C@@H]1CN(C)Cc1ccc(C(F)(F)F)cc1`, the call was inactive.

On to `C[C@H](CO)N1C[C@H](C)[C@H](CN(C)Cc2ccc(Cl)c(Cl)c2)Oc2c(NS(=O)(=O)c3ccc(Cl)cc3)cccc2C1=O`, for which the call was inactive.

With `C[C@@H]1CN([C@H](C)CO)C(=O)c2cc(NC(=O)c3ccncc3)ccc2O[C@@H](C)CCCCO[C@H]1CN(C)Cc1ccc(C(F)(F)F)cc1`, the outcome was inactive.

`C[C@@H]1CN([C@@H](C)CO)C(=O)c2cc(NS(=O)(=O)c3ccc(Cl)cc3)ccc2O[C@@H](C)CCCCO[C@H]1CN(C)Cc1ccc(C(F)(F)F)cc1`: the compound was classed as inactive.

`C[C@H]1CCCCO[C@@H](CN(C)C(=O)c2ccccc2)[C@@H](C)CN([C@@H](C)CO)C(=O)c2cc(NC(=O)Nc3ccc(C(F)(F)F)cc3)ccc2O1`: the compound was classed as inactive.

Regarding `C[C@@H]1CN([C@@H](C)CO)C(=O)c2cc(NS(=O)(=O)c3ccccc3)ccc2O[C@@H](C)CCCCO[C@@H]1CN(C)Cc1ccc(C(F)(F)F)cc1`, the compound was classed as inactive.

As for `C[C@@H]1CN([C@H](C)CO)C(=O)c2cc(NC(=O)Nc3ccccc3)ccc2O[C@@H](C)CCCCO[C@H]1CN(C)Cc1ccc(Cl)c(Cl)c1`, the result was inactive.

Regarding `C[C@@H]1CCCCO[C@@H](CN(C)Cc2ccc(Cl)c(Cl)c2)[C@H](C)CN([C@@H](C)CO)C(=O)c2cc(NC(=O)Cc3ccccc3)ccc2O1`, the compound was classed as inactive.

`C[C@H]1CCCCO[C@H](CN(C)S(=O)(=O)c2ccc(Cl)cc2)[C@@H](C)CN([C@@H](C)CO)C(=O)c2cc(NS(=O)(=O)c3ccc(Cl)cc3)ccc2O1`: the outcome was inactive.

As for `C[C@@H]1CN([C@@H](C)CO)C(=O)c2cc(NC(=O)c3ccccc3)ccc2O[C@@H](C)CCCCO[C@H]1CN(C)Cc1ccc(C(F)(F)F)cc1`, the call was inactive.

With `C[C@@H]1CCCCO[C@H](CN(C)C)[C@H](C)CN([C@H](C)CO)C(=O)c2cc(NC(=O)Nc3cccc4ccccc34)ccc2O1`, the outcome was inactive.

For `C[C@H](CO)N1C[C@H](C)[C@@H](CN(C)C(=O)NC2CCCCC2)Oc2cc(C#Cc3ccc(F)cc3)ccc2S1(=O)=O`, the compound was classed as inactive.

`C[C@H]1CCCCO[C@@H](CN(C)C(=O)Nc2ccc(C(F)(F)F)cc2)[C@@H](C)CN([C@@H](C)CO)C(=O)c2cc(NS(=O)(=O)c3cn(C)cn3)ccc2O1`: the result was inactive.

As for `COc1ccccc1-c1ccc2c(c1)O[C@H](CN(C)Cc1ccc3c(c1)OCO3)[C@H](C)CN([C@@H](C)CO)S2(=O)=O`, the compound was classed as inactive.

`C[C@@H]1CCCCO[C@H](CN(C)C(=O)NC2CCCCC2)[C@@H](C)CN([C@@H](C)CO)C(=O)c2cc(NC(=O)Nc3ccc(C(F)(F)F)cc3)ccc2O1`: the outcome was inactive.

In the case of `C[C@@H]1CN([C@@H](C)CO)C(=O)Cc2cc(NS(=O)(=O)c3ccc(F)cc3)ccc2O[C@H]1CN(C)Cc1ccc(Oc2ccccc2)cc1`, the compound was classed as inactive.
